Screening data: PubChem, National Center for Advancing Translational Sciences (NCATS)
Pf growth 48h: inhibits P. falciparum growth in the first generation, 48 h; P. falciparum luciferase growth in erythrocytes, 48 h; Potency, µM (highest dose often 28.7 µM), most hits filed as inhibitors; 310,000 tested, 5.9% active; AID 504832
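Firefly luciferase activity from engineered P. falciparum reports growth; inhibitors lower the luminescent signal. Cultures contained 2% hematocrit erythrocytes at 0.1% final parasitemia.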
NS1 inh: blocks influenza NS1 protein function. 270,000 tested, 0.4% active. Potency, µM (highest dose often 46.1 µM); calls by dose curve; note: actives are rising curves; nearly all actives have a fitted effect of over 50% in size
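In this qHTS, NS1 from influenza A is expressed in budding yeast, where it slows growth. Cells are switched from glucose to 2% galactose medium (pH 6.0, -URA), treated with compound, and growth recovery is read at OD600.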
SARS PLpro yeast: SARS-CoV PLP inhibition in yeast; Potency, µM (highest dose often 32.9 µM), hits mostly activators; S. cerevisiae expressing SARS-CoV PLpro, growth rescue; AID 485353; 330,000 tested, 0.19% active; calls by dose curve; note: nearly all actives have a fitted effect of over 55% in size
AMA1 RON2 block: AMA1-RON2 (P. falciparum) interaction inhibition | AlphaScreen AMA1-biotinylated RON2 peptide binding | Potency, µM (highest dose often 58.2 µM), actives largely listed as inhibitors | 360,000 tested, 0.2% active; note: nearly all actives have a fitted effect of over 45% in size
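AMA1 (3D7) with his tag at 25 nM final met compounds first, then biotinylated RON2 peptide at 25 nM; detection used donor plus acceptor beads, 10 µg/mL apiece, read by AlphaScreen after 30 min at room temperature.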
HCV inh: HCV inhibition; Huh7.5.1 HCVcc-Cre infection, luciferase reporter, 44 h; Potency, µM (series often up to 41.8 µM), hits mostly inhibitors; 340,000 tested, 3.4% active
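1,000 cells/well; 4 h culture; + compound; + HCVcc-Cre (~0.5 moi); 44 h; luciferase substrate, RT 15 min; read 15 sec.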
Pf growth 96h: P. falciparum growth inhibition at 96 hours; P. falciparum luciferase reporter growth, 96 h; Potency, µM (doses to about 28.7 µM), most hits filed as inhibitors; 320,000 tested, 6.9% active
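Two parasite generations (96 h, 37 C, 5% CO2) of compound exposure in infected erythrocytes (0.05% parasitemia, 2% hematocrit). Luciferase-reporter P. falciparum; decreased luminescence indicates inhibited growth, aimed at apicoplast-acting delayed death.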
Large screens that a line does not name were inactive. In the library only some 12% were active in any assay of this set; here they are far more common. Unless noted, calls come from the whole dose curve; as a rule, active = well fitted curve in the direction sought with a large enough effect; inconclusive = small, poorly fitted or top-dose-only effect, or another doubt; inactive = no such curve, though single readings can be large; an effect the other way counts as inactive or inconclusive.

CCCCCCSc1ccc([C@@H]2[C@H]3C(=O)N(C)C(=O)[C@H]3[C@]3(C(=O)OC)CCCCN23)cc1OC	Pf growth 48h inconclusive, Pf growth 96h 7.38µM (no result: NS1 inh)
CCOC(=O)C1=C(C)N(c2ccccc2)C(=O)C1	Pf growth 96h 10µM
O=[N+]([O-])c1ccc(N2CCN(S(=O)(=O)c3ccc(Cl)c(Cl)c3)CC2)cc1NCCN1CCOCC1	Pf growth 48h inconclusive, Pf growth 96h 6.6µM
O=C(Nc1cc(Cl)ccc1Cl)c1ccco1	none
CN1CCN(c2ccc(Cl)cc2NC(=O)c2ccc(S(=O)(=O)N(C)C)cc2)CC1	Pf growth 96h 3.29µM (no result: Pf growth 48h)
COc1cc2cc(C(c3nnnn3C3CCCC3)N(C)C3CCCCC3)c(=O)[nH]c2cc1OC (centres undefined)	Pf growth 48h inconclusive, HCV inh inconclusive, Pf growth 96h inconclusive
Cc1cnc(C(=O)NNC(=O)c2ccc(Br)cc2)cn1	Pf growth 48h 11.7µM, HCV inh inconclusive, Pf growth 96h inconclusive (no result: NS1 inh)
O=Cc1c(Cl)nc2ccccn2c1=O	HCV inh 10µM
O=C(/C=C/c1cccc(F)c1)Nc1ccc(S(=O)(=O)N2CCOCC2)cc1	none (no result: Pf growth 48h, NS1 inh, Pf growth 96h)
OCCC1CN(CC2CC2)CCN1Cc1ccc(F)c(F)c1 (centres undefined)	SARS PLpro yeast inconclusive, Pf growth 96h 13.1µM
O=C(/C=C/c1cccc(Cl)c1)Nn1c(-c2cccs2)nc2ccccc2c1=O	Pf growth 96h 2.1µM
Nc1nc(N)c2[nH]c(-c3ccccc3)nc2n1	NS1 inh inconclusive, Pf growth 96h inconclusive
COc1ccc(OC(=O)COc2ccccc2C)cc1	none (no result: Pf growth 48h, NS1 inh, SARS PLpro yeast, Pf growth 96h)
COc1ccc(C(=O)/C(=C\c2ccco2)N2C=CC=CC2=C(C#N)C#N)cc1	Pf growth 48h inconclusive, HCV inh 11.2µM, Pf growth 96h inconclusive
OC(c1cc(C(F)(F)F)nc2c(Cl)cc(Cl)cc12)C1CCCCN1 (centres undefined)	Pf growth 48h 0.013µM, AMA1 RON2 block inconclusive, HCV inh inconclusive, Pf growth 96h 0.0033µM
CCC(=O)N1CCc2cc(S(=O)(=O)NCCC(=O)Nc3ccccc3C)ccc21	Pf growth 48h inconclusive, Pf growth 96h 12µM
COc1ccc(C(=O)Cc2ccc(OC)c(OC)c2)cc1	HCV inh inconclusive (no result: Pf growth 48h)
CN1CCN(c2ccc(NC(=O)COc3ccccc3Cl)cc2)CC1	HCV inh inconclusive
CC(=O)Nc1ccc(C(=O)CN2CCN(c3ccccc3)CC2)cc1	none
CC(=O)CC1c2cc(F)ccc2C=C(c2ccsc2)N1c1ccc(-c2cccnc2)cc1 (centres undefined)	none (no result: Pf growth 48h, NS1 inh, SARS PLpro yeast, HCV inh, Pf growth 96h)
CCCCCCn1c(NCC)nc2c1c(=O)n(C)c(=O)n2C	Pf growth 48h 3.29µM, HCV inh 5.62µM, Pf growth 96h inconclusive
O=C(Nc1ccc(NC(=O)c2cccs2)cc1)c1cccs1	none
Cc1cc(-c2ccc(C)c(S(=O)(=O)NCC3CCN(Cc4ccccc4F)CC3)c2)on1	Pf growth 48h inconclusive, HCV inh inconclusive
C=CCc1c(C)nc(-c2ccccc2)nc1Nc1ccccc1O	Pf growth 48h 5.22µM, HCV inh inconclusive, Pf growth 96h inconclusive
Cc1ccc(NC(=O)C2CCN(S(=O)(=O)c3ccc4c(c3)OCCO4)CC2)nc1	Pf growth 48h inconclusive (no result: NS1 inh)
COc1ccc(CCNc2oc(Cc3ccccc3)nc2C#N)cc1OC	HCV inh 10µM (no result: Pf growth 96h)
C=C1C(=O)O[C@@H]2C[C@@H](C)[C@@H]3C4OC4C(=O)[C@@]3(C)[C@@H](O)[C@H]12 (some centres undefined)	Pf growth 48h 3.3µM, HCV inh inconclusive, Pf growth 96h 3.3µM
COc1ccc(CN2CCC(=O)N([C@H](CO)c3ccccc3)CC2)cc1	Pf growth 96h inconclusive
COC(=O)CCCn1cc(CN2CC(N(C)C)CS2(=O)=O)nn1 (centres undefined)	none (no result: Pf growth 48h, NS1 inh, SARS PLpro yeast, HCV inh, Pf growth 96h)
CC(=O)Nc1cc(O)cc(O)c1	none
Cc1ccc(NC(=O)c2ccc(Br)o2)cc1S(=O)(=O)N(C)C	HCV inh inconclusive (no result: NS1 inh)
CCOC(=O)CSc1nc2nc(C)cc(C)n2n1	none
CC1(C(=O)Nc2cccc(NS(C)(=O)=O)c2)Cc2c(-c3cccc(C(N)=O)c3)ccnc2O1 (centres undefined)	none (no result: Pf growth 48h, NS1 inh, SARS PLpro yeast, HCV inh, Pf growth 96h)
O=C([C@H](Cc1ccc(O)cc1)n1cc(CCO)nn1)N1CCNCC1	none
C=CCn1c(=O)c2c(nc(Br)n2Cc2ccccc2Cl)n(C)c1=O	Pf growth 48h inconclusive, Pf growth 96h 11.7µM
CC(=O)c1cc2c(cc1NC(=O)C1CC1)OCO2	SARS PLpro yeast inconclusive, HCV inh 11µM
N=c1c2c(-c3ccccc3)c(-c3ccccc3)n(Cc3ccco3)c2ncn1CCO	Pf growth 48h inconclusive, HCV inh 13µM
CCOCCCNC(=O)c1ccccc1NC(=O)C1=C(C)OCCS1	none
COc1cc(/C=C/C(=O)c2ccc(NS(=O)(=O)c3ccc(C)cc3)cc2)cc(OC)c1O	Pf growth 48h 12µM, NS1 inh inconclusive, HCV inh inconclusive, Pf growth 96h inconclusive
C#CCn1c(S(=O)(=O)Cc2ccccc2Cl)nc(-c2ccccc2)c1-c1ccccc1	Pf growth 48h 8.3µM, Pf growth 96h inconclusive
CC(=O)N/N=C(\C)CC(=O)NC(C)(C)C	Pf growth 96h 3.7µM (no result: NS1 inh)
CCOc1ccc(CCNC(=O)c2ccc3c(=O)[nH]c4c(C(=O)NC(C)C)sc(=S)n4c3c2)cc1	Pf growth 48h inconclusive, Pf growth 96h 3.3µM
C=CCCCCCCCCC(=O)Nc1ncccn1	none
CC(C)NC(=O)C1(C)CCCN1C(=O)c1cc(C#N)cs1 (centres undefined)	none (no result: Pf growth 48h, NS1 inh, SARS PLpro yeast, HCV inh, Pf growth 96h)
COc1ccccc1NC(=O)Cn1cc(C(=O)c2ccco2)c2ccccc21	Pf growth 48h inconclusive, HCV inh inconclusive
CC(=NN=C(C)c1ccc(O)cc1)c1ccc(O)cc1	HCV inh inconclusive (no result: Pf growth 48h, NS1 inh, SARS PLpro yeast, Pf growth 96h)
